{"source": "PubChem BioAssay AID1671463", "about": "(Sanford-Burnham Center for Chemical Genomics, 2021)", "note": "The whole screen tested about 370,000 compounds, of which about 520 (0.14%) were called active. For the sample, actives were picked, then their nearest neighbours and some compounds at random. A number with no mark means an inactive call. No stated cut-off is given here; in the data, active means activation above about 40%; inactive means the rest."}
{"biological_target": "Atrial natriuretic peptide receptor 1 (Homo sapiens) (UniProt P16066)", "sequence (P16066 whole entry, looked up)": "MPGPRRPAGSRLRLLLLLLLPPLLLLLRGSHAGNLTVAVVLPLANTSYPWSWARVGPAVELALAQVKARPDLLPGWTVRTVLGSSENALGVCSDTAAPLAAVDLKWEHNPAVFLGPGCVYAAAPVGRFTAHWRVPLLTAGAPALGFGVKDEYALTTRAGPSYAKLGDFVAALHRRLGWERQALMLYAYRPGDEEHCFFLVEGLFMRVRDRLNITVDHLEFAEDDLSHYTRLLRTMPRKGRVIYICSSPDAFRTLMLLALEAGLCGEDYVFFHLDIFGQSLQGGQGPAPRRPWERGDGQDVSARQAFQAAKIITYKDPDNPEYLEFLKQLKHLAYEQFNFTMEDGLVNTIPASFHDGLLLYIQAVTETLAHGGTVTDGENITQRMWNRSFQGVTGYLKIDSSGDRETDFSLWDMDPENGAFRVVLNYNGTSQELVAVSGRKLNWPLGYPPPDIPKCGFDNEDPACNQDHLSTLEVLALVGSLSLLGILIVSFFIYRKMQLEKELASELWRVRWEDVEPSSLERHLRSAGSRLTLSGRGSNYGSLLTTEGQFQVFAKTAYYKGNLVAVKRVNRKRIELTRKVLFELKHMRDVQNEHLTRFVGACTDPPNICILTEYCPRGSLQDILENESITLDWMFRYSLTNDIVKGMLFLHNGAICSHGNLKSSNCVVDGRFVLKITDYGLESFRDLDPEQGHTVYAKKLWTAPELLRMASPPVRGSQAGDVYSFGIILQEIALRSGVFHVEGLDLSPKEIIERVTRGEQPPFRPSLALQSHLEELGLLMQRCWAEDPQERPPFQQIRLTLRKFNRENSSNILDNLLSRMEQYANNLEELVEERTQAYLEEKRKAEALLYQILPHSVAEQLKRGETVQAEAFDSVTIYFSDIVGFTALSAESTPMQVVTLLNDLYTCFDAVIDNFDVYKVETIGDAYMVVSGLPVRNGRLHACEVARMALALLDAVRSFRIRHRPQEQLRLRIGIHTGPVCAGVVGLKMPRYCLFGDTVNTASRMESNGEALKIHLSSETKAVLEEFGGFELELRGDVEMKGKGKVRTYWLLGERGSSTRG", "test": "GC-A stimulated cGMP production enhancers – HEK293 GC-A cells, cGMP TR-FRET, EC30 ANP, primary screen (AID 1671463)", "details": "at 10 µM, active compounds read high, 0% at EC30 ANP, 100% saturating ANP"}
{"compound": "O=C(CSc1nnc(-c2ccncc2)o1)Nc1cccc(Cl)c1", "activation": "-5.53%"}
{"compound": "O=C(NCCCO)/C(=C\\C=C\\c1ccccc1)NC(=O)c1ccccc1Cl", "activation": "1.06%"}
{"compound": "CC1CCCC(N2CCN(C(=O)c3ccc(F)cc3)CC2)C1", "note": "(stereo not given)", "activation": "5.28%"}
{"compound": "CCCCS(=O)c1snnc1C", "note": "(stereo not given)", "activation": "1.27%"}
{"compound": "Cc1cccc(Cn2c(N3CCN(c4ccccc4)CC3)nc3c2c(=O)n(C)c(=O)n3C)c1", "activation": "-29%"}
{"compound": "O=C1/C(=C\\c2ccc([N+](=O)[O-])cc2)CS(=O)(=O)C/C1=C/c1ccc([N+](=O)[O-])cc1", "activation": "43.4% (active)"}
{"compound": "Cc1ccc(S(=O)(=O)N2CCOCC2)cc1NC(=O)CSc1nnc(N)s1", "activation": "-4.98%"}
{"compound": "C=CCOc1ccc(/C=N/n2cncn2)cc1OC", "activation": "7.58%"}
{"compound": "COC(=O)Nc1ccc(S(=O)(=O)N2CCN(CCN3C(=O)C4C5C=CC(C5)C4C3=O)CC2)cc1", "note": "(stereo not given)", "activation": "-1.89%"}
{"compound": "CCc1ccc(Oc2coc3cc(OC(=O)c4cc5ccccc5oc4=O)ccc3c2=O)cc1", "activation": "-3.3%"}
{"compound": "CN(C)CCCn1c(SCCN2C(=O)c3ccccc3C2=O)nc2ccccc2c1=O", "activation": "-1.16%"}
{"compound": "CCC(=O)Nc1ccc(Nc2nc(Cl)nc(Nc3ccc(NC(=O)CC)cc3)n2)cc1", "activation": "41.8% (active)"}
{"compound": "CC(C)c1cc(C(=O)O)on1", "activation": "-0.6%"}
{"compound": "Cc1nc(-c2ccc(Cl)cc2)sc1C1(C)CC(c2ccccc2F)=NO1", "note": "(stereo not given)", "activation": "2.63%"}
{"compound": "Cc1ccn(-c2cccc(-n3ccc(C)n3)n2)n1", "activation": "5.87%"}
{"compound": "CC12CN(NC(=O)c3ccc(Cl)cc3)C3(C#N)CC1CCC23C", "note": "(stereo not given)", "activation": "0.43%"}
{"compound": "COc1ccc(CCNC(=O)CSc2nc3c([nH]2)c(=O)n(C)c(=O)n3C)cc1", "activation": "-1.99%"}
{"compound": "CSc1sc(C(=O)NNC(=O)c2ccc(Cl)cc2)c2c1C=CCC2", "activation": "-1.84%"}
{"compound": "CC(C)(CNC(=O)Cc1ccc(Cl)cc1Cl)N1CCOCC1", "activation": "1.34%"}
{"compound": "COc1ccc(C2CC(c3ccccc3)=NN2C(=O)c2ccc(Cl)c([N+](=O)[O-])c2)cc1", "note": "(stereo not given)", "activation": "69.5% (active)"}
{"compound": "CCCC(C(=O)N1CCOCC1)N1C(=O)C2C3C=CC(C3)C2C1=O", "note": "(stereo not given)", "activation": "2.35%"}
{"compound": "COc1ccc(NC(=O)C(CC(C)C)NC(=O)C2CCC(C)CC2)cc1", "note": "(stereo not given)", "activation": "-0.39%"}
{"compound": "Cc1cc(=O)n2nc(N3CCC(C(=O)Nc4c(F)c(F)c(F)c(F)c4F)CC3)sc2n1", "activation": "0.6%"}
{"compound": "CC(C)CCSc1ncnc2c1oc1nc3c(cc12)COC(C)(C)C3", "activation": "-1.1%"}
{"compound": "O=C(NCCCN1CCCCCC1)c1ccc(N2CCCC2=O)cc1", "activation": "-0.43%"}
{"compound": "O=C(NCc1ccccc1)C(c1cccnc1)N(C(=O)c1csnn1)c1ccc(F)cc1", "note": "(stereo not given)", "activation": "2.49%"}
{"compound": "CC#CC[N+](C)(C)CCCCCC", "activation": "1.8%"}
{"compound": "CCOC(=O)c1c(C)[nH]c(=S)c(C#N)c1-c1ccccc1", "activation": "49.5% (active)"}
{"compound": "Cc1ccsc1C1C(C#N)=C(N)OC2=C1C(=O)CC(C)(C)C2", "note": "(stereo not given)", "activation": "1.86%"}
{"compound": "O=C(/C=C/Sc1ncn[nH]1)c1ccc(Cl)cc1", "activation": "64.8% (active)"}
{"compound": "CN(C)CCN=c1cc(-c2ccccc2)oc2ccc(Cl)cc12", "activation": "1.39%"}
{"compound": "CCCCOc1ccc(NC(=O)[C@@H]2CCCN2C(=O)C2CCN(S(=O)(=O)c3ccc(C)cc3)CC2)cc1", "activation": "2.31%"}
{"compound": "Nc1ccc(N=Nc2ccccc2Cl)c(N)n1", "activation": "38.8%"}
{"compound": "O=C(Oc1ccc2c(c1)CCC2)N1CCOCC1", "activation": "4.74%"}
{"compound": "CC(C)c1cc(C(N)=O)c(NC(=O)c2cccc(COc3ccc(Br)cc3)c2)s1", "activation": "-1.61%"}
{"compound": "CC1CN/C(=C\\C(=O)c2ccc(Br)cc2)C(=O)N1", "note": "(stereo not given)", "activation": "45.4% (active)"}
{"compound": "CC[C@H](C)[C@@H](C(=O)N1CCNCC1)n1cc([C@@H](N)Cc2ccc(O)cc2)nn1", "activation": "-0.45%"}
{"compound": "CC(C)C[C@H](NC(=O)[C@@H]1O[C@H]1C(=O)O)C(=O)NCCCCN=C(N)N", "activation": "2.77%"}
{"compound": "COc1cc(F)c(C2=CC(=O)CC(C)(C)C2)cc1F", "activation": "0.01%"}
{"compound": "COCc1c(C(=O)OCc2c(C)noc2C)oc2ccccc12", "activation": "2.41%"}
{"compound": "O=[N+]([O-])c1ccc(CN2CC(N3CC=CC3)CS2(=O)=O)cc1", "note": "(stereo not given)", "activation": "0.5%"}
{"compound": "CC(C)Oc1ccc(C(CC(=O)N2CCOCC2)C(C)C)cc1", "note": "(stereo not given)", "activation": "-1.14%"}
{"compound": "O=S(=O)(c1ccc(-c2ccccc2)cc1)N1CCCC1", "activation": "0.74%"}
{"compound": "Cc1[nH][nH]c(=O)c1C(c1ccc(-c2ccc(Cl)cc2)o1)c1c(C)[nH][nH]c1=O", "activation": "3.79%"}
{"compound": "C=CCOc1ccc(/C=N/NC(=O)C(C)Sc2ccccn2)cc1OCC", "note": "(stereo not given)", "activation": "1.12%"}
{"compound": "Cn1c2ccccc2c2cc(/C=C(\\NC(=O)c3ccccc3)C(=O)NCC(=O)O)ccc21", "activation": "1.03%"}
{"compound": "COc1cc(/C=C2/C(=O)ON=C2C)ccc1OCc1cccc(F)c1", "activation": "52.6% (active)"}
{"compound": "O=C(CSc1nc2ccccc2n1Cc1ccccc1)NNC(=S)Nc1ccccc1", "activation": "0.91%"}
{"compound": "Cc1cc(C)c(C#N)c(SCS(=O)c2ccc(C(C)(C)C)cc2)n1", "note": "(stereo not given)", "activation": "4.18%"}
{"compound": "Cc1ccsc1C(=O)NCCc1ccco1", "activation": "5.29%"}
{"compound": "CCC(=O)Nc1c(C)n[nH]c1C", "activation": "-1.11%"}
{"compound": "O=C1C=CC(=O)N1c1ccc(N2CCCCC2)cc1", "activation": "50.5% (active)"}
{"compound": "NC(=O)C1=C[C@H](c2csc3ccccc23)C[C@H](OCc2ccc(CO)cc2)O1", "activation": "-0.65%"}
{"compound": "O=C(Nc1ccon1)c1nc[nH]c1C(=O)NCc1ccccc1", "activation": "-0.12%"}
{"compound": "Cc1ccc(S(=O)(=O)N2C[C@@H]3CCCC[C@@H]3[C@@H](C)[C@H]2c2cn(Cc3ccccc3)c3ccc(F)cc23)cc1", "activation": "3.1%"}
{"compound": "COc1ccc(N(CCC#N)S(=O)(=O)c2ccc(Cl)cc2)cc1", "activation": "-7.67%"}
{"compound": "Cc1nc(-c2ccc(Cl)cc2)sc1C1(C)CC(c2ccc(Br)cc2)=NO1", "note": "(stereo not given)", "activation": "-0.28%"}
{"compound": "CCCCCn1c(SCCC(C)C)nc2c1c(=O)[nH]c(=O)n2C", "activation": "1.84%"}
{"compound": "CCc1nc2c(OCc3cccc(OC)c3)cccn2c1N(C)C(=O)C(C)C", "activation": "-2.25%"}
{"compound": "COc1ccccc1C(=O)N(C1=NC(C)CS1)c1ccc(Cl)cc1", "note": "(stereo not given)", "activation": "-15.5%"}
{"compound": "C=C1CCN([C@H](C(=O)NCc2cc(OC)c(OC)c(OC)c2)C(C)C)S(=O)(=O)c2ccccc21", "activation": "4.37%"}
{"compound": "C#CCOc1ccccc1/C=C1/C(=O)ON=C1C", "activation": "25.7%"}
{"compound": "COc1ccccc1-n1nnnc1S(=O)(=O)Cc1ccc(Cl)cc1", "activation": "0.71%"}
{"compound": "COCCN(Cc1ccccc1)C(=O)Cc1ccc(S(=O)(=O)N2CCOCC2)s1", "activation": "-2.49%"}
{"compound": "Fc1ccc2c(c1)C(c1cccnc1)=NNC(c1cccs1)=N2", "activation": "-28.1%"}
{"compound": "Cc1cc(C)nc(NC(=O)Nc2ccccc2C(F)(F)F)n1", "activation": "9.79%"}
{"compound": "O=S(=O)(Nc1ccc(-c2ccc(N3CCOCC3)nn2)cc1)c1cc(Cl)ccc1Cl", "activation": "0.58%"}
{"compound": "C[C@@H](Nc1nc(-c2ccccc2)nc2c1oc1ccccc12)C(=O)O", "activation": "-3.4%"}
{"compound": "O=C(Nc1cc(S(=O)(=O)N2CCOCC2)ccc1OCC(F)(F)F)c1ccc(N2CCCC2=O)cc1", "activation": "-0.92%"}
{"compound": "O=C1CN(C(=O)c2ccccc2F)C(c2ccc(F)cc2)c2cc(F)ccc2N1", "note": "(stereo not given)", "activation": "-11%"}
{"compound": "Cc1ccc(C(=O)NCC(=O)NCc2cc(=O)n(C)c(=O)n2C)cc1", "activation": "1.88%"}
{"compound": "Cc1cc(NC(=O)CCC(=O)N(CC(=O)NCC2CCCO2)c2ccccc2)no1", "note": "(stereo not given)", "activation": "-2.42%"}
{"compound": "O=C(NCCc1ccccc1)c1c[nH]c2ccc(F)cc2c1=O", "activation": "1.93%"}
{"compound": "Cc1ccccc1CN(c1ccc(C(=O)NCC2CCCO2)cc1)S(C)(=O)=O", "note": "(stereo not given)", "activation": "2.8%"}
{"compound": "NC(N)=NCCCc1cn(CC(=O)N2CCNCC2)nn1", "activation": "-2.97%"}
{"compound": "Cc1ccc(S(=O)(=O)NNC(=S)NC(C)(C)C)cc1", "activation": "4.04%"}
{"compound": "Nc1c(-c2cccc(Cl)c2)cnn1-c1cccc([N+](=O)[O-])c1", "activation": "-2.54%"}
{"compound": "O=C(Nc1cccc(Br)c1)C1CC(=O)N(C2CCCC2)C1", "note": "(stereo not given)", "activation": "0.08%"}
{"compound": "COC(=O)CN1C(=O)[C@H]2[C@@H](C3CC3)N3C(=O)CN(Cc4ccc(-c5ccccc5)cc4)C(=O)[C@@]3(Cc3ccccc3)[C@H]2C1=O", "activation": "4.81%"}
{"compound": "CC(NC(=O)COc1ccc(-c2ccccc2)cc1)C1CCCO1", "note": "(stereo not given)", "activation": "3.26%"}
{"compound": "CCn1c(CSc2nc(C)cc(C)n2)nnc1SCC(N)=O", "activation": "-2.17%"}
{"compound": "CC(=O)Oc1c(C(=O)c2nnc(C)o2)c(=O)n(Cc2ccccc2)c2ccccc12", "activation": "-0.69%"}
{"compound": "CC(C)(C)C(=O)CCN1C(=O)C2(OCCO2)c2ccccc21", "activation": "1.22%"}
{"compound": "COc1ccnc2c1c(=O)n(Cc1cccc(F)c1)c(=O)n2C", "activation": "8.86%"}
{"compound": "C/C(Cl)=C\\Cn1c(Nc2cccc(C)c2)nc2c1c(=O)n(C)c(=O)n2C", "activation": "51.1% (active)"}
{"compound": "COc1ccc(CN2CC[C@H]3C=CC[C@@H](C(=O)N4CCOCC4)[C@H]3C2=O)cc1OC", "activation": "1.45%"}
{"compound": "COc1ccc(C(CC(=O)c2ccccc2)S(=O)(=O)c2ccccc2)cc1", "note": "(stereo not given)", "activation": "-10.5%"}
{"compound": "O=c1[nH]c2c(c(=O)n1-c1ccccc1)CCO2", "activation": "-0.17%"}
{"compound": "CN(C)CCn1c2c(c(SCC(=O)NCc3ccccc3)nc1=O)CCC2", "activation": "3.93%"}
{"compound": "COc1cc(/C=C2/C(=O)ON=C2C)ccc1OCc1ccccc1F", "activation": "51.8% (active)"}
